Bioassay records as filed in PubChem BioAssay.
Sampled rows, rich in hits. Any-hit rate of the full collection: about 1.9%.
Menin MLL FP TR: displaces Texas Red mutant MLL peptide from human menin; O00255; Menin + Texas Red MLL mutant peptide, fluorescence polarization; Potency, µM (highest dose often 61.6 µM), for inactives: at the highest dose FP activity change, negative = inhibition, most hits filed as inhibitors; 270,000 compounds, 0.23% hits; active means well fitted inhibition curve with a large enough effect in the polarisation, with a control signal flat, not every such curve was filed as active; inconclusive means small, poorly fitted or top-dose-only effect, or effect the other way, or a change in a side signal; inactive means no such curve, though single readings can be large or run the other way; the % refers to the polarisation; further: potency means the concentration at half of the fitted maximal effect; % of control where 0% means no effect
Menin-MLL FL inh: menin-MLL binding inhibition, fluorescein peptide; AID 1766; FP activity change, % at 61.4 µM; 290,000 tested, under 10 active; Fluorescence polarization, fluorescein-MLL peptide displacement from menin; active means well fitted curve in the direction sought with a large enough effect in the polarisation, not every such curve was filed as active; inconclusive means small, poorly fitted or top-dose-only effect, or effect the other way, or a change in a side signal; inactive means no such curve, though single readings can be large or run the other way; the % refers to the polarisation; further: % of control where 0% means no effect
PINK1 expr mod: PINK1 expression modulation; PINK1 immunofluorescence, high-content cytometry, 24 h; Potency, µM (doses to about 76.6 µM), without a hit: top-dose activation (PINK1 increase), most hits filed as activators; 410,000 compounds, 0.2% hits; active means well fitted activation curve with a large enough effect; inconclusive means small, poorly fitted or top-dose-only effect; cell line not stated here; further: potency means the concentration at half of the fitted maximal effect; % of control where 0% means no effect; nearly all actives have a fitted effect of over 65% in size
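Stable cell line treated 24 h with compounds at 5 concentrations (CCCP controls), then fixed and immunostained for PINK1 plus nuclear and cell stains; PINK1 immunofluorescence quantified by laser-scanning microplate cytometry.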
ClpP mod: qHTS Assay for Activators of ClpP; Potency, µM (doses to about 57.5 µM), inactives show at the top dose activity change, negative = active; purified B. subtilis ClpP, FRET peptide cleavage, 20 min; 340,000 compounds, 1.9% hits; active means well fitted falling curve with a large enough effect; inconclusive means small, poorly fitted or top-dose-only effect; inactive means no such curve, though single readings can be large or run the other way; further: potency means the concentration at half of the fitted maximal effect; the source files actives as falling curves though it sought activators and does not explain the sign; nearly all actives have a fitted effect of over 65% in size
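Purified B. subtilis ClpP, 10 microg/mL final in Tris/HCl pH8 with KCl, BSA, glycerol and Tween-20, cleaved an Abz/nitrotyrosine-quenched decapeptide. Fluorescence (ex 320, em 430) was read at 0 and 20 min at room temperature. Delta was normalized to 5.8 microM ADEP and DMSO/no-enzyme controls.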
MLL CXXC-DNA inh: inhibitors of human MLL CXXC domain-DNA interaction; AID 2662; Q03164; MLL-CXXC / FITC-HOXA9 DNA fluorescence polarization; 290,000 compounds, 0.037% hits; Potency, µM (top dose mostly 115 µM), without a hit: at the highest dose activity change, negative = inhibition, hits mostly inhibitors; active means well fitted inhibition curve with a large enough effect in the polarisation, with a control signal flat, not every such curve was filed as active; inconclusive means small, poorly fitted or top-dose-only effect, or effect the other way, or a change in a side signal; inactive means no such curve, though single readings can be large or run the other way; the % refers to the polarisation; further: potency means the concentration at half of the fitted maximal effect
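Fluorescence polarization: 7 uM MLL-CXXC (stock) preincubated 5 min with compounds, then 50 nM fluorescein-HOX-A9 DNA (stock) added; 30 min ambient. Buffer 50 mM Tris-HCl pH 7.5, 50 mM NaCl, 1 mM DTT, 0.05% BSA.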
Epigenetic reg: regulators of epigenetic silencing causing reporter derepression in mouse cells; AID 1865; 280,000 compounds, 0.2% hits; Potency, µM (series often up to 53.9 µM), inactives show at the highest dose GFP activation, most hits filed as activators; murine LDR cells, GFP reporter derepression, 30 h; active means well fitted activation curve with a large enough effect; inconclusive means small, poorly fitted or top-dose-only effect; further: potency means the concentration at half of the fitted maximal effect; % of control where 0% means no effect; nearly all actives have a fitted effect of over 60% in size
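Murine LDR cells carrying a silenced, genomically integrated CMV-driven GFP reporter were exposed to compound for 30 hours at 37 C. After PBS washes, GFP-positive cells (20–120 um objects) were counted by laser-scanning microplate cytometry.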
* marks the source's active call; other numbers are inactive results; [ ] = dose if it differs, or a comment.

CC1=C(/C=C/C(C)=C\C=C\C(C)=C\C=C\C=C(C)\C=C\C=C(C)\C=C\C2=C(C)C[C@@H](O)CC2(C)C)C(C)(C)C[C@H](O)C1 was read as Menin MLL FP TR -1%, Menin-MLL FL inh 8 and MLL CXXC-DNA inh -17%.
Screening CCCNC(=O)c1c(N)n(-c2cccc(OC)c2)c2nc3ccccc3nc12 returned Menin MLL FP TR 29%, Menin-MLL FL inh 3, PINK1 expr mod -4%, ClpP mod 20µM*, MLL CXXC-DNA inh 1% and Epigenetic reg 2%.
Screening COC(=O)Nc1ccc(OCc2ccccc2)cc1 returned Menin MLL FP TR 1%, Menin-MLL FL inh 2, PINK1 expr mod 8%[38.3 µM], ClpP mod 1%, MLL CXXC-DNA inh 5% and Epigenetic reg 0%.
COC(=O)COc1ccc(/C=N/NC(=O)c2ccc(N(Cc3ccccc3)S(C)(=O)=O)cc2)cc1 was read as Menin MLL FP TR 12%, Menin-MLL FL inh 0, PINK1 expr mod -3%, ClpP mod 32µM*, MLL CXXC-DNA inh 11% and Epigenetic reg 0%.
Screening Nc1c(S(=O)(=O)c2ccccc2)c2nc3ccccc3nc2n1/N=C/c1cccc(O)c1 returned Menin MLL FP TR -5%, Menin-MLL FL inh 0, PINK1 expr mod 2%, ClpP mod 10µM*, MLL CXXC-DNA inh -3% and Epigenetic reg -7%.
CCOC(=O)c1nn(-c2ccccc2C)c2nc(-c3ccc(Cl)cc3)c(C#N)c(=O)n12 was read as Menin-MLL FL inh 1, PINK1 expr mod -2%, ClpP mod 32µM*, MLL CXXC-DNA inh 14% and Epigenetic reg -1%.
For CCOC(=O)c1c(NC(=O)Cn2nnc(-c3ccc(Cl)cc3)n2)sc(CC)c1C the results were Menin MLL FP TR 2%, Menin-MLL FL inh 5, PINK1 expr mod -1%, ClpP mod -21%, MLL CXXC-DNA inh 3% and Epigenetic reg -1%.
For CCOc1cc(CNc2ccc(N3CCCC3)cc2)cc(Cl)c1OC the results were Menin MLL FP TR inconclusive, Menin-MLL FL inh -4, PINK1 expr mod inconclusive, ClpP mod -27%, MLL CXXC-DNA inh -1% and Epigenetic reg 2%.
`Oc1c(C=NCc2ccc(F)cc2)[nH]c2ccc(Br)c(Cl)c12` gave Menin-MLL FL inh 16, MLL CXXC-DNA inh 22% and Epigenetic reg -1%.
Cc1ccc(CCNC(=O)c2ccc3c(c2)c(C)c(C)n3Cc2ccccc2)cc1 was read as PINK1 expr mod 0%, ClpP mod 22µM* and Epigenetic reg 1%.
Screening NC(=O)COc1ccc(/C=N\NC(=O)c2ccc(-c3ccccc3)cc2)cc1 returned PINK1 expr mod 0%, ClpP mod 10µM* and MLL CXXC-DNA inh 2%.
`COc1ccc(OCc2ccc(-c3nc(C#N)c(NCc4cccnc4)o3)o2)cc1` gave PINK1 expr mod -1%, ClpP mod inconclusive and Epigenetic reg 3%.
`COc1ccc2nc3oc(C(=O)N4CC(C)CC(C)C4)cc3cc2c1` (configuration not stated) gave PINK1 expr mod 3%, ClpP mod 4% and MLL CXXC-DNA inh -2%.
`CC(=O)OCC(=O)c1ccc2ccn(C(C)=O)c2c1` gave Menin MLL FP TR -5%, Menin-MLL FL inh 5, PINK1 expr mod 3%[38.3 µM], ClpP mod 35µM*, MLL CXXC-DNA inh 5% and Epigenetic reg 0%.
For CNc1nc(Cl)nc2c1ncn2-c1ccccc1 the results were PINK1 expr mod -1% and ClpP mod 1%.
O=C(OCC(=O)N1N=C(c2ccc(Cl)cc2)CC1c1ccco1)c1ccccc1O (configuration not stated) was read as Menin MLL FP TR -3%, Menin-MLL FL inh 4, PINK1 expr mod -2%, ClpP mod 35µM*, MLL CXXC-DNA inh 18% and Epigenetic reg 3%.
For CCOC(=O)c1nnn(-c2nonc2-n2cccc2)c1-c1cccc([N+](=O)[O-])c1 the results were Menin MLL FP TR -12%, Menin-MLL FL inh -4, PINK1 expr mod -1%, ClpP mod 28µM*, MLL CXXC-DNA inh 2% and Epigenetic reg 3%.
O=C(NNC(=O)C1CC1c1ccccc1)Nc1ccccc1 (configuration not stated) was read as Menin MLL FP TR -14%, Menin-MLL FL inh 3, PINK1 expr mod -2%, ClpP mod 28µM*, MLL CXXC-DNA inh -1% and Epigenetic reg -3%.
Screening CCCCC/C=C\C\C=C/C=C/C=C/[C@@H](SC[C@H](N)C(=O)NCC(=O)O)[C@@H](O)CCCC(=O)O returned Epigenetic reg 0%.
For Cc1cccc(NS(=O)(=O)c2ccc(Oc3ccccc3)cc2)n1 the results were Menin MLL FP TR -25%, Menin-MLL FL inh -1, PINK1 expr mod 0%, ClpP mod 22µM*, MLL CXXC-DNA inh -7% and Epigenetic reg 0%.
`CC(C)OC(=O)c1c(NC(=O)C2c3ccccc3Oc3ccccc32)sc2c1CCCC2` gave PINK1 expr mod 2%, ClpP mod inconclusive and Epigenetic reg 10%.
For COc1cc(CN2CCCC(c3nc(-c4ccncc4)ncc3-c3ccccc3)C2)ccc1O (configuration not stated) the results were PINK1 expr mod 0%.
For COc1ccc(CNC(=O)c2cc3c(=O)n(C)c4ccccc4c3n2C)cc1 the results were PINK1 expr mod 2%, ClpP mod -10% and Epigenetic reg -1%.
Screening CCOC(=O)c1c(-c2ccc(F)cc2)csc1/N=C/N(C)C returned Menin MLL FP TR 1%, Menin-MLL FL inh 0, PINK1 expr mod 0%, ClpP mod 25µM*, MLL CXXC-DNA inh 2% and Epigenetic reg -2%.
Screening COC(=O)C1=CN(C(C)C)C=C(C(=O)OC)C1c1cc2c(cc1Br)OCO2 returned Menin MLL FP TR -3%, Menin-MLL FL inh -2, PINK1 expr mod -3%[38.3 µM], ClpP mod 32µM*, MLL CXXC-DNA inh 2% and Epigenetic reg -6%.
`Cc1cc(C(=O)Nc2ccccc2-c2nc(CNC(=O)c3cc4ccccc4cn3)c(C)o2)c(C)o1` gave PINK1 expr mod -1%.
Screening Cc1ccc(C=Nc2ccccc2C(N)=O)s1 returned Menin MLL FP TR -2%, Menin-MLL FL inh 2, PINK1 expr mod 4%, ClpP mod 8.9µM*, MLL CXXC-DNA inh -5% and Epigenetic reg -3%.
